In PubChem BioAssay (Tox21):
Inconclusive results are not listed. Active and inactive are the calls of the source. Unless noted, calls follow the shape of the dose curve; as a rule, active = well fitted curve in the direction sought with a large enough effect in the repeat runs; inconclusive = weak or mixed curves; inactive = no such curve, though single readings can be large; an effect the other way counts as inactive or inconclusive.

What was measured:
[1] = qHTS assay to identify small molecule agonists of the vitamin D receptor (VDR) signaling pathway - cell viability counter screen (AID 743224); also: series mostly up to about 63 µM; nearly all actives have a fitted effect of over 50% in size
Method in brief: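 Viability is measured in the same wells as the VDR-bla reporter assay: after 16 h compound treatment and 2 h substrate loading, CellTiter-Glo is added and luminescence read 30 min later.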

[2] = qHTS assay to identify small molecule agonists of the NFkB signaling pathway (AID 1159509; active = well fitted curve in the direction sought with a large enough effect in the signal ratio in the repeat runs, not every such curve was filed as active; the % refers to the signal ratio; also: series mostly up to about 61 µM)
Method in brief: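 After overnight attachment, reporter cells received test compounds, DMSO or positive controls and were incubated 5 hr at 37 C. FRET substrate was then added for 1.5 hr at room temperature before dual-emission fluorescence reading.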

[3] = qHTS assay to identify small molecule agonists of the NFkB signaling pathway - cell viability counter screen (AID 1159515; calls by dose curve; also: series mostly up to about 61 µM; nearly all actives have a fitted effect of over 55% in size)
Method in brief: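 Multiplexed viability readout: after the 5 hr compound exposure and 1.5 hr FRET substrate step, CellTiter-Glo reagent went into the same NFkB-bla ME-180 wells; ATP luminescence was measured after 30 min at room temperature.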

[4] = qHTS assay to identify small molecule agonists of the endoplasmic reticulum stress response signaling pathway (AID 1159516; active = well fitted activation curve with a large enough effect in the signal ratio in the repeat runs, not every such curve was filed as active; the % refers to the signal ratio)
Method in brief: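 Tox21 10K library screened in quantitative HTS format on ESRE-bla HeLa cells, a beta-lactamase reporter under ER stress response element control; 5 hr treatment, FRET read.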

[5] = qHTS assay to identify small molecule agonists of the endoplasmic reticulum stress response signaling pathway - cell viability counter screen (AID 1159517; calls by dose curve; also: series mostly up to about 61 µM; nearly all actives have a fitted effect of over 50% in size)
Method in brief: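 Cells, HeLa ESRE-bla; density, 1,500/well; dosing, 5 hr at 37 C, 5% CO2; readout, CellTiter-Glo luminescence after 30 min RT.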

[6] = qHTS assay to identify small molecule antagonists of the retinoid-related orphan receptor gamma (ROR-gamma) signaling pathway - cell viability counter screen (AID 1159520); also: nearly all actives have a fitted effect of over 50% in size
Method in brief: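 Cytotoxicity was read from cellular ATP (CellTiter-Glo luminescence) after 16 hr at 37 C with 1 uM doxycycline induction. The inducer was added 2 hr after compound transfer to Tet-on ROR gamma CHO cells.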

[7] = molecular target: Nuclear receptor ROR-gamma (Homo sapiens) (UniProt P51449); assay: qHTS assay to identify small molecule antagonists of the retinoid-related orphan receptor gamma (ROR-gamma) signaling pathway (AID 1159521;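 also: CHO cells with doxycycline inducible ROR-gamma driving an RORE luciferase reporter; top concentration of the series differs between compounds; nearly all actives have a fitted effect of over 50% in size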)
Method in brief: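 Test compounds were applied to Tet-on RORγ CHO cells 2 h ahead of doxycycline hyclate (1 uM final). Luciferase reporter activity was quantified by luminescence after 16 h at 37 C and 5% CO2.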

[8] = qHTS assay to identify small molecule agonists of the AP-1 signaling pathway - cell viability counter screen (AID 1159525; calls by dose curve; also: nearly all actives have a fitted effect of over 55% in size)
Method in brief: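 Luminescent ATP readout (Cell Titer Glo, 30 min RT), normalised to DMSO and tetra n-octyl ammonium bromide controls. Cells were ME-180 AP-1-bla in 0.5% dialyzed FBS Opti-MEM, with a 5 h, 37 °C compound exposure.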

[9] = qHTS assay to identify small molecule agonists of the AP-1 signaling pathway (AID 1159526; calls by dose curve)
[10] = molecular target: Retinoic acid receptor RXR-alpha (Homo sapiens) (UniProt P19793); assay: qHTS assay to identify small molecule agonists of the RXR signaling pathway (AID 1159527; calls by dose curve; also: nearly all actives have a fitted effect of over 35% in size)
Retinoic acid receptor RXR-alpha (Homo sapiens), sequence (P19793 whole entry, looked up): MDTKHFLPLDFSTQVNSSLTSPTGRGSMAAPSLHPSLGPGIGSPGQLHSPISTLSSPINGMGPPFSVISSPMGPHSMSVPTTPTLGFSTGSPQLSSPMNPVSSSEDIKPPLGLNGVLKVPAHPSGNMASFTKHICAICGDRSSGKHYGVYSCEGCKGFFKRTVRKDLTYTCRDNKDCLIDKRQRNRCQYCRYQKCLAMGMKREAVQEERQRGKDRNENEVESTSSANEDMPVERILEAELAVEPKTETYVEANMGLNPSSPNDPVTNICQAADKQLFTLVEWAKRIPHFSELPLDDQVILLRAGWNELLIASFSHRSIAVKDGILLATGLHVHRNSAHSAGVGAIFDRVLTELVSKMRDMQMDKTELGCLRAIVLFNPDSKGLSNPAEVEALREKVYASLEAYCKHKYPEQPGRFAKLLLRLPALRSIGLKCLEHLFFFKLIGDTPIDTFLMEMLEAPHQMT
Method in brief: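 Using 9-cis retinoic acid as the reference agonist, chemicals were tested in HEK 293T cells […] for 16 hr; substrate loading lasted 2 hr at room temperature.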

[11] = qHTS assay to identify small molecule agonists of the RXR signaling pathway - cell viability counter screen (AID 1159529)
Method in brief: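 Compounds dissolved in DMSO were pinned onto HEK 293T cells carrying a beta-lactamase reporter under RXR-alpha control and incubated 16 hr. Cytotoxicity was then quantified by CellTiter-Glo luminescence.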

[12] = qHTS assay to identify small molecule antagonists of the retinoid acid receptor (RAR) signaling pathway - cell viability counter screen (AID 1159551); also: nearly all actives have a fitted effect of over 35% in size
Method in brief: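 Cytotoxicity counter screen in C3RL4 cells: 6 h compound exposure with 1 uM retinol (final), viability from cellular ATP by luminescence.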

[13] = qHTS assay to identify small molecule antagonists of the retinoic acid receptor (RAR) signaling pathway (AID 1159552; also: nearly all actives have a fitted effect of over 50% in size)
Method in brief: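 Test chemicals and DMSO controls were pin-transferred onto C3RL4 cells a day after seeding; retinol (1 uM final) followed at once. Luminescent reporter output was quantified after 6 hr of co-incubation and 30 min with detection reagent.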

[14] = qHTS assay to identify small molecule antagonists of the estrogen related receptor (ERR) signaling pathway from Tox21 library - cell viability counter screen (AID 1224834); also: nearly all actives have a fitted effect of over 30% in size
Method in brief: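 Cytotoxicity of test substances is gauged in the same ERR cells used for the antagonist screen, after 17.5 h of compound treatment at 37 C, by CellTiter-Fluor fluorescence measured after 30 min.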

[15] = molecular target: Luciferin 4-monooxygenase (Photinus pyralis) (UniProt P08659); assay: qHTS assay to identify small molecule inhibitors of firefly luciferase (AID 1224835); also: series mostly up to about 120 µM; nearly all actives have a fitted effect of over 25% in size
Luciferin 4-monooxygenase (Photinus pyralis), sequence (P08659 whole entry, looked up): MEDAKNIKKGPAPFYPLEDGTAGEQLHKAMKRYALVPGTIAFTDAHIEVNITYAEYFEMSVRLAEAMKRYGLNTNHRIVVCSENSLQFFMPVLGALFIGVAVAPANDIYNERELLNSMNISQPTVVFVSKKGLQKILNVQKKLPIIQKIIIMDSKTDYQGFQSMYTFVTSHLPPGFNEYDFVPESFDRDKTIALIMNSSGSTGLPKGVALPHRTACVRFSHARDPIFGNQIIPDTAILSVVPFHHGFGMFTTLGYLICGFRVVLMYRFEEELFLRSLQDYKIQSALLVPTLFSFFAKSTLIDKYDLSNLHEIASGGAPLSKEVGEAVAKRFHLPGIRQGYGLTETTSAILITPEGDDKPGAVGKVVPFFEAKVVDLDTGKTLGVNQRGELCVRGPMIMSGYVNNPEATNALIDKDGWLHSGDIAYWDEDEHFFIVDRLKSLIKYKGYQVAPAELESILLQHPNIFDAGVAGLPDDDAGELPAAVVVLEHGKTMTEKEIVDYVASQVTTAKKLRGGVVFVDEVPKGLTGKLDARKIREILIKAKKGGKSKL
Method in brief: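 Inhibition of purified Photinus luciferase is measured by luminescence. Substrate levels (D-luciferin, ATP) sit at their KM values. Each compound is tested in a concentration series.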

[16] = qHTS assay to identify small molecule agonists of the constitutive androstane receptor (CAR) signaling pathway - cell viability counter screen (AID 1224836); also: series mostly up to about 92 µM; nearly all actives have a fitted effect of over 45% in size
Method in brief: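 23 h treatment, 37 C, 5% CO2. Cell line: HepG2 stably expressing hCAR with a CYP2B6-2.2kb construct. Co-treatment: PK11195, 0.75 uM final. Read-out: CellTiter-Fluor fluorescence intensity.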

[17] = qHTS assay to identify small molecule antagonists of the constitutive androstane receptor (CAR) signaling pathway - cell viability counter screen (AID 1224837); also: series mostly up to about 92 µM; nearly all actives have a fitted effect of over 45% in size
Method in brief: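 Multiplexed cytotoxicity read-out for the CAR antagonist screen: double-stable HepG2-CYP2B6-hCAR cells co-treated with 50 nM CITCO (final) and compound over 15 concentrations, incubated 23 hr, then assessed by CellTiter-Fluor fluorescence.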

[18] = molecular target: Nuclear receptor subfamily 1 group I member 3 (Homo sapiens) (UniProt Q14994); assay: qHTS assay to identify small molecule antagonists of the constitutive androstane receptor (CAR) signaling pathway (AID 1224838); also: nearly all actives have a fitted effect of over 40% in size
Nuclear receptor subfamily 1 group I member 3 (Homo sapiens), sequence (Q14994 whole entry, looked up): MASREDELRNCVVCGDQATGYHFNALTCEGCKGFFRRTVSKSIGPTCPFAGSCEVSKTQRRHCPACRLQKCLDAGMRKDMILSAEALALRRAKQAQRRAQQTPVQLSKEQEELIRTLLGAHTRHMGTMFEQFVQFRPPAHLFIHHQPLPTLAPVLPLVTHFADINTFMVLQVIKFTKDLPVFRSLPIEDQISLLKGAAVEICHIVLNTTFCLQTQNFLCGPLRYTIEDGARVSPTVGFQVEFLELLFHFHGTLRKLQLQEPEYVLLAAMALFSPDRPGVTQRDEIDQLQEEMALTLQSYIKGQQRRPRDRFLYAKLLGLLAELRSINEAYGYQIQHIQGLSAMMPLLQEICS
Method in brief: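 Compounds were titrated across 15 concentrations onto HepG2 cells double-stably expressing hCAR and a CYP2B6-2.2kb reporter, together with 50 nM CITCO (final). After 24 h at 37 C, luciferase activity was measured by luminescence.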

[19] = qHTS assay to identify small molecule antagonists of the vitamin D receptor (VDR) signaling pathway - cell viability counter screen (AID 743225); also: nearly all actives have a fitted effect of over 50% in size
Method in brief: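 Compounds were pinned onto VDR-bla HEK 293T cells together with 1-alpha,25-dihydroxyvitamin D3 at 3 nM final. After 16 h at 37C and 5% CO2 plus the reporter readout, cell viability was measured by CellTiter-Glo luminescence (30 min, room temperature).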

[20] = qHTS assay to identify small molecule agonists of the retinoic acid receptor (RAR) signaling pathway (AID 1159553)
Method in brief: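 Agonist activity was scored in C3RL4 cells bearing a retinoic acid response element luciferase construct. Cells were treated with compounds for 6 hr at 37 C, and luciferase signal was measured as luminescence.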

Measured: Potency

CO/N=C(/C(=O)N[C@@H]1C(=O)N2C(C(=O)[O-])=C(C[n+]3ccn4ncccc43)CS[C@H]12)c1nsc(N)n1
inactive: [1] | [2] | [3] | [4] | [5] | [6] | [7] | [8] | [9] | [10] | [11] | [12] | [13] | [14] | [15] | [16] | [17] | [18]

c1ccc2c(CC3=NCCN3)cccc2c1
inactive: [1] | [19] | [2] | [3] | [4] | [5] | [6] | [7] | [8] | [9] | [10] | [11] | [13] | [20] | [14] | [15] | [16] | [17] | [18]

O=C(Cl)c1ccccc1[N+](=O)[O-]
inactive: [1] | [2] | [3] | [4] | [5] | [6] | [7] | [9] | [10] | [11] | [12] | [13] | [20] | [14] | [15] | [16] | [17] | [18]

CCN1CCCC1CN (stereo not given)
inactive: [1] | [19] | [2] | [3] | [4] | [5] | [6] | [7] | [8] | [9] | [10] | [11] | [12] | [13] | [14] | [15] | [16] | [17] | [18]

Cc1c(Cl)cccc1Cl
inactive: [1] | [2] | [3] | [4] | [5] | [6] | [7] | [8] | [9] | [10] | [11] | [12] | [13] | [14] | [15] | [16] | [17] | [18]

CCCCC1CCC(O)CC1 (stereo not given)
inactive: [1] | [19] | [2] | [3] | [4] | [5] | [6] | [7] | [8] | [9] | [10] | [11] | [13] | [20] | [14] | [15] | [16] | [17] | [18]

CCC(=O)CC
inactive: [1] | [2] | [3] | [4] | [5] | [6] | [7] | [8] | [9] | [10] | [11] | [12] | [13] | [14] | [15] | [16] | [17] | [18]

C=CCN1C[C@H](C(=O)N(CCCN(C)C)C(=O)NCC)C[C@@H]2c3cccc4[nH]cc(c34)C[C@H]21
inactive: [1] | [19] | [2] | [3] | [4] | [5] | [6] | [7] | [8] | [9] | [10] | [11] | [12] | [13] | [14] | [15] | [16] | [17] | [18]

OCC(O)CN1CCN(c2ccccc2)CC1 (stereo not given)
inactive: [2] | [3] | [4] | [5] | [6] | [7] | [9] | [10] | [11] | [12] | [13] | [20] | [14] | [15] | [16] | [17] | [18]

Cn1c(=O)c2c(ncn2CCO)n(C)c1=O
inactive: [1] | [19] | [2] | [3] | [4] | [5] | [6] | [7] | [8] | [9] | [10] | [11] | [13] | [20] | [14] | [15] | [16] | [17] | [18]

CCC(C)C(C)=O (stereo not given)
inactive: [1] | [19] | [2] | [3] | [4] | [5] | [6] | [7] | [8] | [9] | [10] | [11] | [13] | [14] | [15] | [16] | [17] | [18]

CC(=O)OC1CCCCC1C(C)(C)C (stereo not given)
inactive: [1] | [19] | [2] | [3] | [4] | [5] | [6] | [7] | [8] | [9] | [10] | [11] | [13] | [20] | [14] | [15] | [16] | [17] | [18]

C=CC(=O)OCC1CCCO1 (stereo not given)
inactive: [1] | [19] | [2] | [3] | [4] | [5] | [6] | [7] | [9] | [10] | [11] | [12] | [13] | [20] | [14] | [15] | [16] | [17] | [18]
